# Experimental data published in PubChem BioAssay (Tox21).
# A number with no mark means an inactive call. Results filed as inconclusive are left out. Entries that show only a call come without a potency. Calls of active or inactive are those of the source. Unless noted, the call rests on the fitted dose curve; in most records, active means well fitted curve in the direction sought with a large enough effect in the repeat runs; inconclusive means weak or mixed curves; inactive means no such curve, though single readings can be large; an effect the other way counts as inactive or inconclusive.
# Tests used:
# [1] = qHTS assay to test for compound auto fluorescence at 535 nm (green) in HEK293 cells (AID 720680)
# [2] = qHTS assay to test for compound auto fluorescence at 460 nm (blue) in HEK293 cell free culture (AID 720681)
# Procedure, shortened: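 Compounds were added to cell-free DMEM with 10% FBS and fluorescence read directly. The blue channel used 405 nm excitation and 460 nm emission, with triamterene as the reference fluorophore.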
# [3] = qHTS assay to test for compound auto fluorescence at 535 nm (green) in HEK293 cell free culture (AID 720682)
# Procedure, shortened: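 Fluorescein serves as the green reference fluorophore; each compound's intrinsic emission at 535 nm (excitation 485 nm) is reported as an equivalent amount of that dye, measured in serum-containing DMEM without cells.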
# [4] = qHTS assay to test for compound auto fluorescence at 590 nm (red) in HEK293 cell free culture (AID 720683)
# Procedure, shortened: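 Cell-free wells of DMEM with 10% FBS received compound, and intrinsic fluorescence was read at excitation/emission 540/590 nm. Values expressed as equivalence to Rose Bengal sodium.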
# [5] = qHTS assay to test for compound auto fluorescence at 590 nm (red) in HepG2 cell free culture (AID 720684)
# Procedure, shortened: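 Compound was pinned into wells holding MEM with 10% FBS and no cells, and red fluorescence was read at Ex/Em 540/590 nm. Signal is expressed as auto fluorescence equivalency relative to Rose Bengal sodium.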
# [6] = qHTS assay to test for compound auto fluorescence at 460 nm (blue) in HepG2 cell free culture (AID 720685)
# Procedure, shortened: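 Compound (23 nL) or DMSO pinned into cell-free MEM with 10% FBS; blue fluorescence read at 405/460 nm excitation/emission, expressed as auto-fluorescence equivalency to triamterene.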
# [7] = qHTS assay to test for compound auto fluorescence at 535 nm (green) in HepG2 cell free culture (AID 720686)
# [8] = qHTS assay to test for compound auto fluorescence at 460 nm (blue) in HepG2 cells (AID 720687)
# Procedure, shortened: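 HepG2 cells in MEM with 10% FBS, attached overnight at 37 C, were exposed to compound or DMSO for 1 hr at 37 C, 5% CO2. Blue fluorescence was read at 405/460 nm, with triamterene as reference fluorophore.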
# [9] = qHTS assay to identify small molecule antagonists of the glucocorticoid receptor (GR) signaling pathway - cell viability counter screen (AID 720693); further: nearly all actives have a fitted effect of over 55% in size
# [10] = qHTS assay for identifying genotoxic compounds that show differential cytotoxicity against isogenic chicken DT40 cell lines with known DNA damage response pathways - wild type cell line (AID 743012); further: nearly all actives have a fitted effect of over 60% in size
# Procedure, shortened: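 Using parental DT40 (300 cells/well), compounds delivered in DMSO incubate 40 h at 37 C/5% CO2. CellTiter-Glo reagent then stands 30 min at room temperature, and luminescence gives cell viability.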
# [11] = qHTS assay for identifying genotoxic compounds that show differential cytotoxicity against isogenic chicken DT40 cell lines with known DNA damage response pathways - Rev3 mutant cell line (AID 743014); further: nearly all actives have a fitted effect of over 55% in size; further: potency means the concentration at half of the fitted maximal effect
# [12] = qHTS assay for identifying genotoxic compounds that show differential cytotoxicity against isogenic chicken DT40 cell lines with known DNA damage response pathways - Rad54/Ku70 mutant cell line (AID 743015); further: nearly all actives have a fitted effect of over 60% in size
# [13] = qHTS assay to identify small molecule antagonists of the androgen receptor (AR) signaling pathway - cell viability counter screen (AID 743033; further: nearly all actives have a fitted effect of over 45% in size)
# [14] = qHTS assay to identify small molecule antagonists of the androgen receptor (AR) signaling pathway using the MDA cell line - cell viability counter screen (AID 743041; further: nearly all actives have a fitted effect of over 45% in size)
# Procedure, shortened: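 MDA-kb2 AR-luc cells (MMTV-luciferase, AR/GR responsive) treated with compounds plus R1881 agonist for 16 h at 37C. CellTiter-Fluor added at 15.5 h; fluorescence read after 30 min in the same wells.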
# [15] = biological target: Glucocorticoid receptor (Homo sapiens) (UniProt P04150); test: qHTS assay to identify small molecule antagonists of the glucocorticoid receptor (GR) signaling pathway (AID 720692; active means well fitted inhibition curve with a large enough effect in the signal ratio in the repeat runs, not every such curve was filed as active; the % refers to the signal ratio)
# Procedure, shortened: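 Dexamethasone (5 nM final) stimulated a stably integrated GRE-beta-lactamase reporter in HeLa cells during 18 h co-incubation with compounds; signal was quantified as fluorescence intensity of B/G FRET substrate after 2 h.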
# [16] = biological target: Androgen receptor (Homo sapiens) (UniProt P10275); test: qHTS assay to identify small molecule agonists of the androgen receptor (AR) signaling pathway (AID 743036; active means well fitted activation curve with a large enough effect in the signal ratio in the repeat runs, with a control signal flat, not every such curve was filed as active; the % refers to the signal ratio)
# Procedure, shortened: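 Fluorescence from a beta-lactamase FRET substrate served as read-out in AR-UAS-bla GripTite HEK293 cells. Cells were treated with DMSO-dissolved compounds for 16 h at 37C, then with LiveBLAzer B/G substrate for 2 h at room temperature.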
# [17] = biological target: Androgen receptor (Homo sapiens) (UniProt P10275); test: qHTS assay to identify small molecule agonists of the androgen receptor (AR) signaling pathway using the MDA cell line (AID 743040; further: nearly all actives have a fitted effect of over 20% in size)
# Procedure, shortened: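 MDA-kb2 breast carcinoma cells carrying MMTV-luciferase (responsive to AR and GR), plated 5 h then treated 16 h with compounds at 37C, 0% CO2. Read-out was ONE-Glo luminescence after 30 min at room temperature.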
# [18] = biological target: Androgen receptor (Homo sapiens) (UniProt P10275); test: qHTS assay to identify small molecule antagonists of the androgen receptor (AR) signaling pathway using the MDA cell line (AID 743042; further: nearly all actives have a fitted effect of over 55% in size)
# Procedure, shortened: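 MDA-kb2 breast carcinoma cells carrying MMTV-luciferase (AR/GR responsive) were co-treated with compounds and the agonist R1881 for 16 h at 37C. Inhibition read as ONE-Glo luminescence; CellTiter-Fluor fluorescence measured in parallel for cytotoxicity.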
# [19] = biological target: Androgen receptor (Homo sapiens) (UniProt P10275); test: qHTS assay to identify small molecule antagonists of the androgen receptor (AR) signaling pathway (AID 743035; active means well fitted inhibition curve with a large enough effect in the signal ratio in the repeat runs, not every such curve was filed as active; the % refers to the signal ratio)
# Procedure, shortened: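 Using qHTS, AR-UAS-bla GripTite HEK293 cells received compound, then R1881, and were cultured 16 h at 37C/5% CO2 before a 2 h room-temperature LiveBLAzer B/G FRET substrate step and fluorescence measurement.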
# [20] = biological target: Glucocorticoid receptor (Homo sapiens) (UniProt P04150); test: qHTS assay to identify small molecule agonists of the glucocorticoid receptor (GR) signaling pathway (AID 720691; active means well fitted activation curve with a large enough effect in the signal ratio in the repeat runs, not every such curve was filed as active; the % refers to the signal ratio)
# Procedure, shortened: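 Reporter read-out: fluorescence intensity following 2 h room-temperature LiveBLAzer B/G FRET substrate loading. Prior step: GR-bla HeLa cells held 4 h, then treated 18 h at 37 C.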
# Androgen receptor (Homo sapiens), sequence (P10275 whole entry, looked up): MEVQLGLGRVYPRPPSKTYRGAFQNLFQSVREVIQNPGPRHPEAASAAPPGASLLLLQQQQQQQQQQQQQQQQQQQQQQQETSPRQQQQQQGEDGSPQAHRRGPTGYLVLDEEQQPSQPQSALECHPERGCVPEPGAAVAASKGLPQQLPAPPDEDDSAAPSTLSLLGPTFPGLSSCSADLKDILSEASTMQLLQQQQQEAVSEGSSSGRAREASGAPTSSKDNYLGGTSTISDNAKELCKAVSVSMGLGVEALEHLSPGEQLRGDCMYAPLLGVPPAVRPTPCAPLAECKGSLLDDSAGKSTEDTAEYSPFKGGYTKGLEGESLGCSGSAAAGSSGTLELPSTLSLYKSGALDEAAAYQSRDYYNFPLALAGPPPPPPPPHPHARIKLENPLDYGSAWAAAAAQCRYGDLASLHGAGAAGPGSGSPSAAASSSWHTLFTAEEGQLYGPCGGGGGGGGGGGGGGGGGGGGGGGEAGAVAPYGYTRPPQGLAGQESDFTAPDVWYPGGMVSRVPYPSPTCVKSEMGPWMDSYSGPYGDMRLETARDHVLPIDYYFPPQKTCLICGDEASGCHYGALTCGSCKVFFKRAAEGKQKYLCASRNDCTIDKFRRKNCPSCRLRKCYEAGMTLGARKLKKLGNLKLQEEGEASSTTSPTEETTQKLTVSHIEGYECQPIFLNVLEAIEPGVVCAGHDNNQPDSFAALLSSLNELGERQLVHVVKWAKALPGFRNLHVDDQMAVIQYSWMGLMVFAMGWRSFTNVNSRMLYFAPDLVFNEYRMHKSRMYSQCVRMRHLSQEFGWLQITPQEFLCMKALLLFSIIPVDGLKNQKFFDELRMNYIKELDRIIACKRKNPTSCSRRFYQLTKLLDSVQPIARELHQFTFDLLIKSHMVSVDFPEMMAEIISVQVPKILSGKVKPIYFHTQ
# Glucocorticoid receptor (Homo sapiens), sequence (P04150 whole entry, looked up): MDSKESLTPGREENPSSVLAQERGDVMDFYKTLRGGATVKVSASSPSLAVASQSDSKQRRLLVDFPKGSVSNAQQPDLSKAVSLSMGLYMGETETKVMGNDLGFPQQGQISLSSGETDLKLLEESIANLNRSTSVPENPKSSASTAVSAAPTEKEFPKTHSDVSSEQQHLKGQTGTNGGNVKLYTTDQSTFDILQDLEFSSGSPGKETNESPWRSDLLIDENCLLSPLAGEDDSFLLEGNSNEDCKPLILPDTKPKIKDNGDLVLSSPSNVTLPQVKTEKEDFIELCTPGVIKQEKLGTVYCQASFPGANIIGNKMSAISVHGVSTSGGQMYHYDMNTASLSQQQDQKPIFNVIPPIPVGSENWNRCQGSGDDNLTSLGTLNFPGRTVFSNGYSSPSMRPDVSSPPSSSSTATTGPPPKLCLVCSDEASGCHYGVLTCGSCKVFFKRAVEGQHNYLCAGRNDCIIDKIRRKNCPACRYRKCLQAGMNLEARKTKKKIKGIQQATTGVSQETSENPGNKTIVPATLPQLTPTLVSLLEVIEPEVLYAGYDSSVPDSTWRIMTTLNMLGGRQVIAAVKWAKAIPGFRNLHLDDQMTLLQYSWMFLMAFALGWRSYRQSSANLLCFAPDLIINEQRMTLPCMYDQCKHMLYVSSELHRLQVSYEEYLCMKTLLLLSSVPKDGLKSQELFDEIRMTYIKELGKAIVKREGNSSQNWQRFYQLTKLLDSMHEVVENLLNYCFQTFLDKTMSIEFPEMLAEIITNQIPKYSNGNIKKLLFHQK
SMILES,outcome [1],outcome [2],outcome [3],outcome [4],outcome [5],outcome [6],outcome [7],outcome [8],outcome [9],Potency [10],Potency [11],Potency [12],outcome [13],outcome [14],outcome [15],outcome [16],outcome [17],outcome [18],outcome [19],Potency [20]
CC(C)(C)C(=O)NCCCC(=O)O,inactive,inactive,inactive,inactive,inactive,inactive,inactive,inactive,inactive,inactive,inactive,inactive,inactive,inactive,,,,,,
CSC(=O)c1cccc2nnsc12,inactive,inactive,inactive,inactive,inactive,inactive,inactive,inactive,inactive,,21.7 µM (active),,inactive,inactive,inactive,inactive,inactive,inactive,,
CC(=O)OC1CCC(C(C)(C)C)CC1 (centres undefined),inactive,inactive,inactive,inactive,inactive,inactive,inactive,inactive,,inactive,inactive,inactive,inactive,inactive,inactive,inactive,inactive,inactive,inactive,
C=CCN(CC=C)CC=C,inactive,inactive,inactive,inactive,inactive,inactive,inactive,inactive,inactive,,inactive,inactive,,inactive,inactive,,,,,
O=C(O)/C=C(\CC(=O)O)C(=O)O,inactive,inactive,inactive,inactive,inactive,inactive,inactive,inactive,inactive,inactive,inactive,inactive,inactive,inactive,,,,,,
COCCCOc1cc(C[C@@H](C[C@H](N)[C@@H](O)C[C@H](C(=O)NCC(C)(C)C(N)=O)C(C)C)C(C)C)ccc1OC,inactive,inactive,inactive,inactive,inactive,inactive,inactive,inactive,inactive,,inactive,inactive,inactive,inactive,inactive,,,,,
C=CC(=O)OCCOCCOCC,inactive,inactive,inactive,inactive,inactive,inactive,inactive,inactive,,inactive,inactive,inactive,inactive,inactive,,,,,,inactive
BrCCOc1ccccc1,inactive,inactive,inactive,inactive,inactive,inactive,inactive,inactive,inactive,inactive,,inactive,inactive,inactive,inactive,,,,,
C=CCCCCCCCCOC(C)=O,inactive,inactive,inactive,inactive,inactive,inactive,inactive,inactive,,inactive,inactive,,inactive,inactive,,,,,,inactive
CC/C=C/CCCCCCCCCCOC(C)=O,inactive,inactive,inactive,inactive,inactive,inactive,inactive,inactive,inactive,inactive,43.3 µM (active),inactive,inactive,inactive,inactive,,,,,
CC(=O)SC[C@@H](C)C(=O)N1CCC[C@H]1C(=O)N[C@@H](Cc1ccccc1)C(=O)O,inactive,inactive,inactive,inactive,inactive,inactive,inactive,inactive,inactive,inactive,inactive,inactive,inactive,inactive,,,,,,
CCC(C)SSC(C)CC (centres undefined),inactive,inactive,inactive,inactive,inactive,inactive,inactive,inactive,inactive,inactive,,inactive,,inactive,inactive,,,,,
CC(CC(=O)Cl)CC(C)(C)C (centres undefined),inactive,inactive,inactive,inactive,inactive,inactive,inactive,inactive,inactive,inactive,inactive,inactive,inactive,inactive,,,,,,
CCCCCCCCCCCCCCBr,inactive,inactive,inactive,inactive,inactive,inactive,inactive,inactive,inactive,,inactive,inactive,,inactive,inactive,,,,,
CC(C)c1cc(C(C)C)cc(C(C)C)c1,inactive,inactive,inactive,inactive,inactive,inactive,inactive,inactive,inactive,inactive,inactive,inactive,inactive,inactive,inactive,,,,,
